Bioassay records (PubChem)
BoNT F protease: blocks Botulinum neurotoxin F light chain protease; Multiplex microsphere protease cleavage assay, flow cytometry; inhibition, % at 10 µM; actives 0.22% (n = 360,000); AID 588497; in the data active = inhibition above about 35%, passing the limit was not always enough; inconclusive = no clear call, values can overlap the other calls; also: plate controls were buffer without enzyme for full effect and enzyme alone for no effect
Anthrax LF prot: inhibitors of Bacillus anthracis lethal factor protease. multiplex microsphere protease cleavage assay, LF. inhibition, % at 10 µM. actives 0.12% (n = 360,000). P15917. AID 588501; also: plate controls were buffer without enzyme for full effect and enzyme alone for no effect
Target sequence (P15917 whole entry, looked up): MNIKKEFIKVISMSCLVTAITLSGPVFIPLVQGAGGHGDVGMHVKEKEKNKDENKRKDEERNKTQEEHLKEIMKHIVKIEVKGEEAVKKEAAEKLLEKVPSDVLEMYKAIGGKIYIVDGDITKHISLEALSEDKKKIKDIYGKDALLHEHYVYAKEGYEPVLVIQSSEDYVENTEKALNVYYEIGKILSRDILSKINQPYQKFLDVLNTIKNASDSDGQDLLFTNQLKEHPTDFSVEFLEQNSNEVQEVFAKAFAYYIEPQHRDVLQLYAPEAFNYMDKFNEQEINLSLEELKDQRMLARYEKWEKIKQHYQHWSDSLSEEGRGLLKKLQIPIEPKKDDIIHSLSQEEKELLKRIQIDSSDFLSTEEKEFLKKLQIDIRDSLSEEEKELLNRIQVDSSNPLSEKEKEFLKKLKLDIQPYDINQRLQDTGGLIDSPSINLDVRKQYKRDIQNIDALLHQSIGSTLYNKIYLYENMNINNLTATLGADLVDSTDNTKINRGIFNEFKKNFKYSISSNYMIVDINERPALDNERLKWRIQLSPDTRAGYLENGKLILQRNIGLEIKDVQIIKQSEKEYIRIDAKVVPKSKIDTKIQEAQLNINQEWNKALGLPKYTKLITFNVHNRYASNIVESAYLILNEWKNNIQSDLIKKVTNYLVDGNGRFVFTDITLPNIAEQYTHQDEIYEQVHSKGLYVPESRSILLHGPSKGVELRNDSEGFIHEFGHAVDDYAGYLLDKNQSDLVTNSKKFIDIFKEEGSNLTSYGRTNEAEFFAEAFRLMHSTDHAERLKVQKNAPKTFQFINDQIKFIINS
BJeLR lethal: BJeLR cell viability loss. BJeLR (HRASV12) viability, CellTiter-Glo ATP luminescence, 48 h. inhibition, % (concentration not given with the values). actives 0.17% (n = 300,000); in the data active = inhibition above about 50%; inconclusive = no clear call, values can overlap the other calls
Autofluor counter: counter-screen for toxin protease inhibitors: compound fluorescence; compound autofluorescence counterscreen, microsphere flow cytometry; hits give high values; fluorescence intensity (test concentration not listed); actives 3.1% (n = 360,000); in the data active = fluorescence intensity above about 16000; inconclusive = no clear call, values can overlap the other calls
BoNT A protease: BoNT A light chain protease inhibition | multiplex microsphere protease substrate cleavage, flow cytometry | inhibition, % at 10 µM | actives 0.17% (n = 360,000) | AID 588499; also: plate controls were buffer without enzyme for full effect and enzyme alone for no effect
3CLpro inhibitor: SARS-CoV 3CLpro protease inhibition | AID 1706 | inhibition, % at 6 µM | P0C6X7 | actives 0.14% (n = 290,000) | recombinant SARS-CoV 3CLpro, quenched FRET peptide cleavage; in the data active = inhibition above about 12%
* hit, by the source's call. In the library only some 3.6% were active in any assay of this set; here they are far more common. Rule as the data show it, unless noted: active = inhibition above about 30%; inconclusive = no clear call, values can overlap the other calls; inactive = below that.

How did CC(C)(C)NC(=O)CSc1n[nH]c(=O)n1-c1ccccc1 do in these assays?
BoNT F protease: -2.4; Anthrax LF prot: -3.3; BJeLR lethal: 1.1; Autofluor counter: 20863*; BoNT A protease: -1.5; 3CLpro inhibitor: 5.9

How did Cc1ccccc1NC(=O)c1cccc(S(C)(=O)=O)c1 do in these assays?
BoNT F protease: 2.8; Anthrax LF prot: -2.3; BJeLR lethal: 10.8; Autofluor counter: 4707; BoNT A protease: -0.6; 3CLpro inhibitor: 1.8

How did CCN1C(=O)c2ccccc2S(=O)(=O)c2ccc(C(=O)NCCOC)cc21 do in these assays?
BoNT F protease: 61.3*; Anthrax LF prot: 9.5; BJeLR lethal: 2.4; Autofluor counter: 2966; BoNT A protease: 1.9; 3CLpro inhibitor: 2.6

Results for COc1ccc(CC(=O)Nc2ccc(OC)c(NC(=O)c3ccco3)c2)cc1 ?
BoNT F protease: -24.5; Anthrax LF prot: -2.2; BJeLR lethal: 3.3; Autofluor counter: 4786; BoNT A protease: -0.3; 3CLpro inhibitor: 4.6

How did O=c1[nH]c(=O)n(Cc2ccco2)c2c1C(C(F)(F)F)(C(F)(F)F)N=C(CCc1ccccc1)N2 do in these assays?
BoNT F protease: 18.1; Anthrax LF prot: 0.5; BJeLR lethal: 4.1; Autofluor counter: 8965; BoNT A protease: 2.6; 3CLpro inhibitor: 2.9

What do the screens show for `CN(C)C(=O)COn1c(SCC(=O)N(C)C)nc2ccccc2c1=O`?
BoNT F protease: -1.2; Anthrax LF prot: -3.6; BJeLR lethal: 8.5; Autofluor counter: 20262*; BoNT A protease: 0.4; 3CLpro inhibitor: 0.3

How did COc1ccc(N2CC(C(=O)NCc3ccco3)CC2=O)cc1 (configuration not stated) do in these assays?
BoNT F protease: -6.5; Anthrax LF prot: -4.8; BJeLR lethal: 13.2; Autofluor counter: 4523; BoNT A protease: -0.2; 3CLpro inhibitor: 4.8

What do the screens show for `COc1cc(OC)cc(C(=O)Nc2ccc(C(=O)NCC3CCCO3)cc2)c1` (configuration not stated)?
BoNT F protease: inconclusive; Anthrax LF prot: 4.0; BJeLR lethal: 9.6; Autofluor counter: 3652; BoNT A protease: -2.5; 3CLpro inhibitor: -1.4

Results for CN=C(Nc1cc(C)nn1-c1ccccc1)c1ccccc1F ?
BoNT F protease: -2.9; Anthrax LF prot: -1.4; BJeLR lethal: 9.3; Autofluor counter: 23781*; BoNT A protease: -1.5; 3CLpro inhibitor: 4.2

What do the screens show for `CC(C)(C)c1ccc(C(=O)N2CCC2(C)C(=O)Nc2cccc3ccccc23)cc1` (configuration not stated)?
BoNT F protease: 1.6; Anthrax LF prot: 0.6; Autofluor counter: 3530; BoNT A protease: 0.1

What do the screens show for `CCc1nc2c(OCc3ccc(C(F)(F)F)cc3)cccn2c1N(C)C(=O)C1CC1`?
BoNT F protease: -0.7; Anthrax LF prot: 0.6; Autofluor counter: 3538; BoNT A protease: -0.2

How did Fc1ccc2c(c1)C1C=CCC1C(c1cc3c(cc1Br)OCO3)N2 (configuration not stated) do in these assays?
BoNT F protease: 6.2; Anthrax LF prot: -8.8; BJeLR lethal: -8.3; Autofluor counter: 19890*; BoNT A protease: inconclusive; 3CLpro inhibitor: 0.2

How did C=CCn1c(O)c(C(CC)=Nc2ccc(N(CC)CC)cc2)c(=O)[nH]c1=O do in these assays?
BoNT F protease: 0.8; Anthrax LF prot: -2.7; BJeLR lethal: 8.1; Autofluor counter: 21974*; BoNT A protease: 0.7; 3CLpro inhibitor: 4.9

What do the screens show for `Cc1cc(C(=O)c2ccc(C(C)(C)C)cc2)c(NC(=O)CCl)s1`?
BoNT F protease: -1.1; Anthrax LF prot: -2.3; BJeLR lethal: -6.1; Autofluor counter: 2161; BoNT A protease: -0.8; 3CLpro inhibitor: 0.9

What do the screens show for `O=C(NCc1ccc(Cl)cc1)N1CCN(Cc2ccccc2)CC1`?
BoNT F protease: inconclusive; Anthrax LF prot: -6.4; BJeLR lethal: 23.6; Autofluor counter: 4119; BoNT A protease: 1.8; 3CLpro inhibitor: 2.5

Results for O=C(OCCN1C(=O)c2ccccc2C1=O)C1CCN(S(=O)(=O)c2cccs2)CC1 ?
BoNT F protease: -2.2; Anthrax LF prot: -5.2; BJeLR lethal: -6.9; Autofluor counter: 22995*; BoNT A protease: inconclusive; 3CLpro inhibitor: 3.8

What do the screens show for `O=C(Cn1c(-c2ccccc2)noc1=O)Nc1ccc(N2CCCCCC2)cc1`?
BoNT F protease: -11.6; Anthrax LF prot: -5.0; BJeLR lethal: -2.3; Autofluor counter: 25078*; BoNT A protease: -5.3; 3CLpro inhibitor: 8.5

How did Nc1nnc(CCCCCc2nnc(N)s2)s1 do in these assays?
BoNT F protease: 3.8; Anthrax LF prot: -0.4; BJeLR lethal: 11.3; Autofluor counter: 4328; BoNT A protease: -0.3; 3CLpro inhibitor: 3.8

Results for CCOC(=O)NC1(C(F)(F)F)NC(=O)N(Cc2ccco2)C1=O (configuration not stated) ?
BoNT F protease: -0.2; Anthrax LF prot: 1.9; BJeLR lethal: 15.3; Autofluor counter: 16624*; BoNT A protease: inconclusive; 3CLpro inhibitor: -0.9

How did C=C(C)C1CC=C(C)/C(=N/NC(=O)CNc2ccc(OCC)cc2)C1 (configuration not stated) do in these assays?
BoNT F protease: -0.1; Anthrax LF prot: -13.2; BJeLR lethal: -6.5; Autofluor counter: 21006*; BoNT A protease: inconclusive; 3CLpro inhibitor: 4.9

What do the screens show for `CCCN1C(=O)C(=O)c2cc(Cl)ccc21`?
BoNT F protease: 2.0; Anthrax LF prot: -8.1; Autofluor counter: 3888; BoNT A protease: -0.6

What do the screens show for `CCOC(=O)NCc1ccc2[nH]c(C)cc2c1`?
BoNT F protease: -19.6; Anthrax LF prot: 16.2; BJeLR lethal: 3.2; Autofluor counter: 3699; BoNT A protease: 25.1; 3CLpro inhibitor: -7.3

Results for O=C(NCCCN1CCCC1)c1[nH]c(C(F)(F)F)nc1-c1ccccc1 ?
BoNT F protease: 3.7; Anthrax LF prot: -8.9; Autofluor counter: 4355; BoNT A protease: -1.1

Results for O=C(Nc1ccc(Nc2ccncc2)cc1)c1ccc(Nc2ccnc3ccc([N+](=O)[O-])cc23)cc1[N+](=O)[O-] ?
BoNT F protease: -11.1; Anthrax LF prot: -10.0; BJeLR lethal: 18.1; Autofluor counter: 3649; BoNT A protease: 0.6; 3CLpro inhibitor: -4.4

Results for O=C1c2ccccc2S(=O)(=O)c2cc(C(=O)N3CCC(C(=O)N4CCCCC4)CC3)ccc21 ?
BJeLR lethal: -11.9

What do the screens show for `COC(=O)Nc1ccc2c(c1)N(C(=O)CCN1CCN3CCCC3C1)c1ccccc1CC2` (configuration not stated)?
BoNT F protease: inconclusive; Anthrax LF prot: 4.2; BJeLR lethal: 0.1; Autofluor counter: 4356; BoNT A protease: 1.0; 3CLpro inhibitor: 1.2

What do the screens show for `CCOC(=O)C1CCCN(C(=S)Nc2ccc(C)cc2C)C1` (configuration not stated)?
BoNT F protease: -1.5; Anthrax LF prot: -0.7; BJeLR lethal: -1.6; Autofluor counter: 16244*; BoNT A protease: 0.2; 3CLpro inhibitor: 2.6

What do the screens show for `CC1CCCCC12NC(=O)N(CC(=O)Nc1ccc(N3CCCCC3)cc1)C2=O` (configuration not stated)?
BoNT F protease: 15.6; Anthrax LF prot: -0.8; Autofluor counter: 5505; BoNT A protease: 5.1
